# Results filed as inconclusive are left out. A structure can be active in one record and inactive in another. Calls of active or inactive are those of the source. Rule for the calls, unless noted: active = hit-call score of the fitted dose curve at least 0.9, where 1 is the maximum; inactive = score below 0.9.
# Key:
# [1] = read-out: Interleukin-1 alpha (IL1a), IL1A (gene 3552); assay: BSK_LPS_IL1a: BioMAP Diversity Plus: LPS Assay for Interleukin-1 alpha (IL1a) Biomarker Activity (AID 2283080); conditions: primary human HUVEC with PBMC; actives raise or lower the signal
# In short: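 Readout is IL-1a level by ELISA, 24 h post-dose, fitted as gain or loss relative to DMSO. System: LPS-activated human primary co-culture of vascular endothelium and peripheral blood mononuclear cells, with parallel SRB total-protein cytotoxicity.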
# [2] = read-out: Monocyte Chemoattractant Protein-1 (MCP1), CCL2 (gene 6347); assay: BSK_LPS_MCP1: BioMAP Diversity Plus: LPS Assay for Monocyte Chemoattractant Protein-1 (MCP1) Biomarker Activity (AID 2283081); conditions: primary human HUVEC with PBMC; actives raise or lower the signal
# In short: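 Secreted MCP-1 read by ELISA at 24 h post-dosing in an LPS-activated co-culture of endothelial cells with peripheral blood mononuclear cells. Fits run in both directions, DMSO as baseline; parallel SRB staining tracks overt cytotoxicity.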
# [3] = BSK_LPS_PGE2: BioMAP Diversity Plus: LPS Assay for Prostaglandin E2 (PGE2) Biomarker Activity (AID 2283082); conditions: primary human HUVEC with PBMC; actives raise or lower the signal;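 for AC50: secreted prostaglandin E2 measured by ELISA in LPS-stimulated co-culture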
# In short: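 Primary human endothelial cells and blood mononuclear cells, co-cultured with LPS, receive test chemical; PGE2 ELISA follows at 24 h, with SRB-stained parallel cultures flagging cytotoxicity.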
# [4] = read-out: Macrophage colony-stimulating factor (MCSF), CSF1 (gene 1435); assay: BSK_LPS_MCSF: BioMAP Diversity Plus: LPS Assay for Macrophage colony-stimulating factor (MCSF) Biomarker Activity (AID 2283083); conditions: primary human HUVEC with PBMC; actives raise or lower the signal
# In short: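 Bidirectional fitting against DMSO was applied to M-CSF levels read by ELISA at 24 h post-dose. The system pairs human umbilical vein endothelium with peripheral blood mononuclear cells; parallel SRB staining tracked cytotoxicity.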
# [5] = read-out: Tissue Factor, F3 (gene 2152); assay: BSK_LPS_TissueFactor: BioMAP Diversity Plus: LPS Assay for Tissue Factor Biomarker Activity (AID 2283084); conditions: primary human HUVEC with PBMC; actives raise or lower the signal
# In short: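 Compound was added to an endothelial cell/PBMC co-culture, and after 24 h tissue factor (CD142) was read by ELISA. Gain or loss of signal was fitted against a DMSO baseline, and parallel SRB staining (560 nm) tracked overt cytotoxicity.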
# [6] = read-out: Tumor necrosis factor (Homo sapiens) (UniProt P01375); assay: BSK_LPS_TNFa: BioMAP Diversity Plus: LPS Assay for Tumour Necrosis Factor alpha (TNFa) Biomarker Activity (AID 2283085); conditions: primary human HUVEC with PBMC; actives raise or lower the signal;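 for AC50: TNFa protein level quantified by ELISA in the co-culture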
# In short: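 ELISA-based TNFa endpoint in a human endothelial–PBMC co-culture sampled 24 h post-exposure. Curves were fitted in both directions using DMSO as baseline of activity.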
# [7] = read-out: Vascular cell adhesion molecule 1 (VCAM1), VCAM1 (gene 7412); assay: BSK_LPS_VCAM1: BioMAP Diversity Plus: LPS Assay for Vascular cell adhesion molecule 1 (VCAM1) Biomarker Activity (AID 2283086); conditions: primary human HUVEC with PBMC; actives raise or lower the signal
# In short: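 Measured by ELISA: VCAM-1 in LPS-activated HUVEC/PBMC co-cultures 24 h after treatment. Values reflect bidirectional fitting with DMSO as baseline.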
# CD38, CD38 (gene 952) = assay: BSK_SAg_CD38: BioMAP Diversity Plus: SAg Assay for CD38 Biomarker Activity (AID 2283087); conditions: primary human HUVEC with PBMC; actives raise or lower the signal
# In short: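 Measures CD38 on a human endothelial/PBMC co-culture driven by SEB and TSST-1, 24 h after compound exposure, using ELISA with fluorescence detection; DMSO defines baseline for bidirectional curve fitting.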
# CD40, CD40 (gene 958) = assay: BSK_SAg_CD40: BioMAP Diversity Plus: SAg Assay for CD40 Biomarker Activity (AID 2283088); conditions: primary human HUVEC with PBMC; actives raise or lower the signal
# In short: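 CD40 is measured by fluorescence ELISA in an endothelial/PBMC primary human co-culture at 24 h post-dose. Fitting is bidirectional, DMSO baseline. Parallel SRB staining (560 nm) flags cytotoxicity.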
# [8] = read-out: E-selectin (Homo sapiens) (UniProt P16581); assay: BSK_SAg_Eselectin: BioMAP Diversity Plus: SAg Assay for Eselectin Biomarker Activity (AID 2283091); conditions: primary human HUVEC with PBMC; actives raise or lower the signal
# In short: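 Cell-surface E-selectin is read by ELISA at 24 h in the SAg co-culture of HUVEC and PBMC. Curves are fitted in both directions relative to DMSO. Parallel SRB total-protein staining tracks overt toxicity.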
# [9] = read-out: Monokine induced gamma interferon (MIG), CXCL9 (gene 4283); assay: BSK_SAg_MIG: BioMAP Diversity Plus: SAg Assay for Monokine induced gamma interferon (MIG) Biomarker Activity (AID 2283092); conditions: primary human HUVEC with PBMC; actives raise or lower the signal
# In short: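 ELISA readout of MIG/CXCL9; primary human umbilical vein endothelial cells co-cultured with peripheral blood mononuclear cells; 24 h post-dose; gain/loss fit vs DMSO baseline.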
# [10] = BSK_SAg_PBMCCytotoxicity: PBMC Cytotoxicity Assessment in the BioMAP Diversity Plus: SAg Assay (AID 2283093); conditions: primary human HUVEC with PBMC;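 note: PBMC viability measured as Alamar Blue reduction fluorescence at 546/580 nm; fitted both ways against DMSO so a hit may be loss or gain of signal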
# In short: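 Alamar Blue reduction (6 h, 546/580 nm) reports PBMC cytotoxicity after 90 h superantigen activation (SEB, TSST-1; 20 ng/mL final each) with 1 h compound pre-treatment. Gain or loss of signal fitted versus DMSO.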
# [11] = read-out: Interleukin-8 (IL8), CXCL8 (gene 3576); assay: BSK_SAg_IL8: BioMAP Diversity Plus: SAg Assay for Interleukin-8 (IL8) Biomarker Activity (AID 2283094); conditions: primary human HUVEC with PBMC; actives raise or lower the signal
# In short: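 Primary human endothelial cells with PBMC, exposed 24 h; IL-8 determined by ELISA, analysed bidirectionally relative to DMSO.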
# [12] = BSK_SAg_Proliferation: Cell Proliferation Assessment in the BioMAP Diversity Plus: SAg Assay (AID 2283095); conditions: primary human HUVEC with PBMC;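 note: relative cell number as total protein by SRB absorbance in sub-confluent culture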
# In short: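 A human primary co-culture of umbilical vein endothelium and blood mononuclear cells receives compound; relative cell number is quantified at 96 h by SRB staining and 560 nm absorbance, with DMSO-referenced bidirectional curve fitting.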
# [13] = BSK_SAg_SRB: Viability Assessment in the BioMAP Diversity Plus: SAg Assay (AID 2283096); conditions: primary human HUVEC with PBMC;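 note: cells read one day after compound addition; hits may be either gain or loss of signal compared with DMSO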
# In short: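 This overt-cytotoxicity endpoint quantifies protein in human endothelial/PBMC co-cultures at 24 h using SRB absorbance (560 nm) after trichloroacetic acid fixation. Values reflect signal change from the DMSO negative control, fitted bidirectionally.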
# [14] = biological target: Cytochrome P450 3A4 (Homo sapiens) (UniProt P08684); assay: NVS_ADME_hCYP3A4: NovaScreen (NVS) CYP450-related Enzyme Activity (ADME) Assay for human CYP3A4 (AID 2283110; active = hit-call score of the fitted dose curve at least 0.9, where 1 is the maximum)
# In short: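 Activity is derived from decreased fluorescence intensity relative to acetonitrile, measured 0.33 hour after dosing insect-cell-expressed CYP3A4 in a cell-free format. Screening used 10 uM in duplicate before concentration-response follow-up.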
# CD69, CD69 (gene 969) = assay: BSK_SAg_CD69: BioMAP Diversity Plus: SAg Assay for CD69 Biomarker Activity (AID 2283089); conditions: primary human HUVEC with PBMC; actives raise or lower the signal
# In short: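 ELISA, fluorescence read-out: CD69 on human umbilical vein endothelial cell + PBMC co-culture, 24 h post-dosing. Gain or loss of signal fitted bidirectionally against DMSO baseline.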
# [15] = biological target: human CYP2C9, CYP2C9 (gene 1559) (UniProt P11712); assay: NVS_ADME_hCYP2C9: NovaScreen (NVS) CYP450-related Enzyme Activity (ADME) Assay for human CYP2C9 (AID 2283108; active = hit-call score of the fitted dose curve at least 0.9, where 1 is the maximum)
# In short: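 Cell-free assay of recombinant human CYP2C9 produced in Sf9 cells, with enzyme activity read by fluorescence intensity 0.75 h after compound addition. Loss of signal versus an acetonitrile negative control indicates inhibition. Primary screen used 10 uM in duplicate; actives were retested in concentration series.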
# [16] = read-out: Monocyte Chemoattractant Protein-1 (MCP1), CCL2 (gene 6347); assay: BSK_SAg_MCP1: BioMAP Diversity Plus: SAg Assay for Monocyte Chemoattractant Protein-1 (MCP1) Biomarker Activity (AID 2283090); conditions: primary human HUVEC with PBMC; actives raise or lower the signal
# In short: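 Values derive from bidirectional fitting of ELISA-measured MCP1 against DMSO controls. Readings were taken 24 h after dosing human vascular endothelial cells co-cultured with peripheral blood mononuclear cells under superantigen stimulation.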
# Chain of E-selectin (Homo sapiens) (P16581 whole entry, looked up): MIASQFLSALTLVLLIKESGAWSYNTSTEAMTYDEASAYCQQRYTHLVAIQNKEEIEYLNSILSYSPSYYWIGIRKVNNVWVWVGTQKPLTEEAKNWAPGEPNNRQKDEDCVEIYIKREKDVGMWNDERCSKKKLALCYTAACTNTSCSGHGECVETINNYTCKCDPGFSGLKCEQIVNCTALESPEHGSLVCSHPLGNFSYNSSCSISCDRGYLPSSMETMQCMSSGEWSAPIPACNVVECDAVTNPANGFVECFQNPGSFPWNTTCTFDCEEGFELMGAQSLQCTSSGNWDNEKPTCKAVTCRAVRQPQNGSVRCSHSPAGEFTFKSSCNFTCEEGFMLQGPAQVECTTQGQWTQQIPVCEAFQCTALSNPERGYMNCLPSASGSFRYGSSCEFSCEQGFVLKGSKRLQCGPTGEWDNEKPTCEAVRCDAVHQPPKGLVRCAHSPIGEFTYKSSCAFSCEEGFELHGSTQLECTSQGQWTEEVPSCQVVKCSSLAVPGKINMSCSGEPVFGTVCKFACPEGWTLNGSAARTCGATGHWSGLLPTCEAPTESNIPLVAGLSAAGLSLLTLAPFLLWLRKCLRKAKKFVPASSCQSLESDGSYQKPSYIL
# Chain of Tumor necrosis factor (Homo sapiens) (P01375 whole entry, looked up): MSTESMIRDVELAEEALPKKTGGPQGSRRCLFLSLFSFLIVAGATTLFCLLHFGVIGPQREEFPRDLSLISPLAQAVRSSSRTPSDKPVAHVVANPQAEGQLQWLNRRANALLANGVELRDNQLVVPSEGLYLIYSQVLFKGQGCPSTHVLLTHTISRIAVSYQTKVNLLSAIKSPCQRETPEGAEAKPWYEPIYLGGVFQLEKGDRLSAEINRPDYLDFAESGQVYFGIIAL
# Chain of Cytochrome P450 3A4 (Homo sapiens) (P08684 whole entry, looked up): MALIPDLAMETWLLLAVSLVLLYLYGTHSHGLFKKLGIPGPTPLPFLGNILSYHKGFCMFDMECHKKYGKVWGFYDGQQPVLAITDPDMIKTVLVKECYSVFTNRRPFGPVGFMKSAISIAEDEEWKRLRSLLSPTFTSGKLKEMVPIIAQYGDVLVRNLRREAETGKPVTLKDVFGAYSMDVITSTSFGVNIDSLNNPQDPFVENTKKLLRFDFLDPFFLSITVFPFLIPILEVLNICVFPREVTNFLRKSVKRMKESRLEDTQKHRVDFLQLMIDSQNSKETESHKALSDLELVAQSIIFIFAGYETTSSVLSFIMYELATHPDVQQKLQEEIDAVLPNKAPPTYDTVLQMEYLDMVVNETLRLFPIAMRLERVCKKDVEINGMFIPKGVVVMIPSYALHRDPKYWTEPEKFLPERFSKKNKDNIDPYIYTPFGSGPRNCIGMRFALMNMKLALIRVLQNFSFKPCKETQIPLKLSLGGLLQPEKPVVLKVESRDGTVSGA
# Chain of human CYP2C9, CYP2C9 (gene 1559) (P11712 whole entry, looked up): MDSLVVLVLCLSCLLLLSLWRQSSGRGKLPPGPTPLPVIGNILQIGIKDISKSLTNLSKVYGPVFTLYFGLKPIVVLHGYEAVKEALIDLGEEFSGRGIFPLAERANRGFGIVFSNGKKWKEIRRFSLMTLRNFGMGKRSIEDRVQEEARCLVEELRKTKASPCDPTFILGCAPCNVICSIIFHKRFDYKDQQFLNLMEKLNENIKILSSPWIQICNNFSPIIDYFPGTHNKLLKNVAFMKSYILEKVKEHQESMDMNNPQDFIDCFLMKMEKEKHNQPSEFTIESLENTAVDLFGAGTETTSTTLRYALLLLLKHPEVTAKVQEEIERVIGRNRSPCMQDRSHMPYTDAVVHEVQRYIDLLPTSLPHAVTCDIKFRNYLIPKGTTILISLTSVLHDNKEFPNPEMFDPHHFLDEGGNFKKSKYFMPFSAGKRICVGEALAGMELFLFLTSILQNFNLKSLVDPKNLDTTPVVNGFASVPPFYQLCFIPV
smiles,measurement,setting,value
CCN(CC)c1ccc2c(C)cc(=O)oc2c1,outcome,[1],inactive
same,outcome,[2],inactive
same,AC50,[3],6.52 µM (active)
same,outcome,[4],inactive
same,outcome,[5],inactive
same,outcome,[6],inactive
same,outcome,[7],inactive
same,outcome,"CD38, CD38 (gene 952)",inactive
same,outcome,"CD40, CD40 (gene 958)",inactive
same,outcome,[8],inactive
same,outcome,[9],inactive
same,outcome,[10],inactive
same,outcome,[11],inactive
same,outcome,[12],inactive
same,outcome,[13],inactive
same,outcome,[14],inactive
O=C(O)C(F)(F)C(F)(F)C(F)(F)F,outcome,[1],inactive
same,outcome,[2],inactive
same,outcome,[3],inactive
same,outcome,[4],inactive
same,outcome,[5],inactive
same,outcome,[6],inactive
same,outcome,[7],inactive
same,outcome,"CD38, CD38 (gene 952)",inactive
same,outcome,"CD40, CD40 (gene 958)",inactive
same,outcome,"CD69, CD69 (gene 969)",inactive
same,outcome,[8],inactive
same,outcome,[9],inactive
same,outcome,[10],inactive
same,outcome,[11],inactive
same,outcome,[12],inactive
same,outcome,[13],inactive
CCCCOCCOCCOC(=O)CCCCC(=O)OCCOCCOCCCC,outcome,[1],inactive
same,outcome,[2],inactive
same,outcome,[3],inactive
same,outcome,[4],inactive
same,outcome,[5],inactive
same,AC50,[6],5.67 µM (active)
same,outcome,[7],inactive
same,outcome,"CD38, CD38 (gene 952)",inactive
same,outcome,"CD40, CD40 (gene 958)",inactive
same,outcome,[8],inactive
same,outcome,[9],inactive
same,outcome,[10],inactive
same,outcome,[11],inactive
same,outcome,[12],inactive
same,outcome,[13],inactive
same,AC50,[15],3.07 µM (active)
O=C(O)C(F)(F)C(F)(F)C(F)(F)C(F)(F)C(F)(F)C(F)(F)C(F)(F)C(F)(F)C(F)(F)C(F)(F)C(F)(F)C(F)(F)C(F)(F)F,outcome,[1],inactive
same,outcome,[2],inactive
same,outcome,[3],inactive
same,outcome,[4],inactive
same,outcome,[5],inactive
same,outcome,[6],inactive
same,outcome,[7],inactive
same,outcome,"CD38, CD38 (gene 952)",inactive
same,AC50,"CD40, CD40 (gene 958)",0.869 µM (active)
same,outcome,"CD40, CD40 (gene 958)",inactive
same,outcome,[16],inactive
same,outcome,[8],inactive
same,outcome,[9],inactive
same,outcome,[10],inactive
same,outcome,[11],inactive
same,outcome,[12],inactive
same,outcome,[13],inactive
O=C(O)C(F)(OC(F)(F)C(F)(OC(F)(F)C(F)(OC(F)(F)C(F)(F)C(F)(F)F)C(F)(F)F)C(F)(F)F)C(F)(F)F (stereo not given),outcome,[1],inactive
same,outcome,[2],inactive
same,outcome,[3],inactive
same,outcome,[4],inactive
same,outcome,[5],inactive
same,outcome,[6],inactive
same,outcome,[7],inactive
same,outcome,"CD38, CD38 (gene 952)",inactive
same,outcome,"CD40, CD40 (gene 958)",inactive
same,outcome,[8],inactive
same,outcome,[9],inactive
same,outcome,[10],inactive
same,outcome,[11],inactive
same,outcome,[12],inactive
same,outcome,[13],inactive
O=C(O)C(F)(F)C(F)(F)C(F)F,outcome,[1],inactive
same,outcome,[2],inactive
same,outcome,[3],inactive
same,outcome,[4],inactive
same,outcome,[5],inactive
same,outcome,[6],inactive
same,outcome,[7],inactive
same,outcome,"CD38, CD38 (gene 952)",inactive
same,outcome,"CD40, CD40 (gene 958)",inactive
same,outcome,[8],inactive
same,outcome,[9],inactive
same,outcome,[10],inactive
same,outcome,[11],inactive
same,outcome,[12],inactive
same,outcome,[13],inactive

# Reference: PubChem BioAssay (EPA / NIEHS)
